According to publication PMC13494018:

B1: d8r1_design_ppi_1080_dldesign_0_cycle0_af2pred (protein)
chain: SMESVLKSAESLAEAARRLAAERAAEPELVLRAAENALAGGTKLGEARGPEVAKKVRERMEATLAEIRARLA
B2: d8r1_design_ppi_1408_dldesign_0_cycle1_af2pred (protein)
chain: EESVKASILAAIERGARLLAAENPAAGVAALTVARVLTTTGGLGSAIAGAAAFAAIAAAATGARGAAIGGSVVSFTVKLVEMYK
B3: d8r1_design_ppi_1323_dldesign_0_cycle1_af2pred (protein)
chain: MKASIKHLIEQAKKYAKEAKETGSDALARAAASAAAAAAVLAKEAGDKELAKEAEKVAKEIAEVAPPSIAKYAKEAAKLAAE
B4: d8r1_design_ppi_219_dldesign_0_cycle1_af2pred (protein)
chain: DARLERVAKVTAEAYAKVAAVAAGEKLPLARRAAALLAAGGFSPEAAAEYFAEAKAIAAEIGPEAAAIIEEAGKAV
B5: d8r1_design_ppi_419_dldesign_0_cycle0_af2pred (protein)
chain: SELEEEARKAEEEFRAALAELEAAAAELEKLDPAAGATARRAAEGARGLLELAKKFSVKSQLNVAKSMLRGAERQLAAARARVAALK
B6: d8r1_design_ppi_305_dldesign_0_cycle1_af2pred (protein)
chain: AEEALKLLAEAAAAASPEVAALANQALALLKQAENPEAMKQAIALLNAAYLAADPAIQPLIRRALQLAMQVLAKADR
B7: d8r1_design_ppi_87_dldesign_0_cycle0_af2pred (protein)
chain: MEEEFDERMRKAAEYLAKMDAALAAIKAAGDRAEAEKLLAELRKAGEEMAKELGEAGKAIKEALEAQAQAALAA
B8: d8r1_design_ppi_456_dldesign_0_cycle1_af2pred (protein)
chain: SAQAAAAEKLRALADAIAAASPAYQPAANALRAAAVVAEKSGNGASALALLDAAIAAAAKVPGGAEWAAAIRAAAAEVRAAFA
B9: d8r1_design_ppi_321_dldesign_0_cycle1_af2pred (protein)
chain: GSNFEKAYYAGEAYSYAYAAVKEAKALVKALGDAAKPLLDEAEALLKKIEEVLKNGNLEEAKKMLEEAKALLEKVKAA
B10: d8r1_design_ppi_679_dldesign_0_cycle1_af2pred (protein)
chain: ATAEARRAVVEEAIARITAALADRPQWAAKAAAVLERGARLGREAEAARAVAAMLEVLGYTEAAAVAAEAAERIAAL
B11: d8r1_design_ppi_502_dldesign_0_cycle0_af2pred (protein)
chain: SFEEEKKKADEYMTKAAELAPPELKPAVQNMRDGILKAFEVSPKSALNLAKSALRWVKKHGSEEAAKEMEKALEHLEKAAE
B12: d8r1_design_ppi_1423_dldesign_0_cycle0_af2pred (protein)
chain: STAEKIAKYNKFAEEAKAAAKRVAEEGEEAAKEAIETLKKLAKESDAETAETLNKLAEIAEEGGGSAALAAMQAAAVHFANKAAKLAA
B13: d8r1_design_ppi_645_dldesign_0_cycle0_af2pred (protein)
chain: KLEEAKEKLEKGKELLKKAKEDPENAIEYAKEALKEFSEASRLAAEAAKDEEYKEEAEELLKEANKLASEATQLLAKKASEEEK
B14: d8r1_design_ppi_536_dldesign_0_cycle0_af2pred (protein)
chain: SKDEEIAKLLLKTAEAARKDAKKALELAKELKKLGNKNQGGAIVTLLQAAVENKGAAGKSALAGAVKLAEAKAEDLLAK
B15: d8r1_design_ppi_139_dldesign_0_cycle0_af2pred (protein)
chain: EELLEKLKEKAEKVKKLAEEGAEAEELEKARKELGAALSALTRAIAEASPELAAKGREAAAEAAKAAIKAGEKAEELKKA
B16: d8r1_design_ppi_1135_dldesign_0_cycle1_af2pred (protein)
chain: DPREQFAAAVKEAAAALPDIADQVLALGEQALAAEGQAAADAMKAFVTLVTAAAAKASPEAAKAAGIAAANAMKAVSKIEE
B17: d8r1_design_ppi_790_dldesign_0_cycle1_af2pred (protein)
chain: KAEEAKALAEKAIAAAPDVDAAAEEIAAAVKLGTGEALVAAARAAAAAIRALGDPAAQARLLELAREHGSRTYAAVAAGLAIARAEAA
B18: d8r1_design_ppi_290_dldesign_0_cycle1_af2pred (protein)
chain: SKAEAEKLKAQIEAAKAAGVAGDAATAAAAIAAITALADQAAALDPEYAAEVVNAANKAMLAVGDAREAKAAA
B19: d8r1_design_ppi_78_dldesign_0_cycle1_af2pred (protein)
chain: SMKKEEAKKVAEEARKAAKEAEELAKKIGDAKLAQQAKNIAAGADKAAEFGSLNMVKAFLREAKKLKEEAKKKLA

Target: PDL1, Q9NZQ7
Sequence (Q9NZQ7 whole entry): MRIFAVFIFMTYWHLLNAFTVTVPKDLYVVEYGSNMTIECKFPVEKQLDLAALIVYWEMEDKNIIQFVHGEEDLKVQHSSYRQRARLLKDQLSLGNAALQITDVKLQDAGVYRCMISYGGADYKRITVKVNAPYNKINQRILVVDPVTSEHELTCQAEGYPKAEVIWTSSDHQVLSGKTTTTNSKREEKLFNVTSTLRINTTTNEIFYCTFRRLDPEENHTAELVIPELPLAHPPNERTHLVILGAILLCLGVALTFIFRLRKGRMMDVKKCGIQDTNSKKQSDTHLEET

Binding in a display sort, active:
B9 binds

Binding in a display sort, inactive:
B1 not found
B2 not found
B3 not found
B4 not found
B5 not found
B6 not found
B7 not found
B8 not found
B10 not found
B11 not found
B12 not found
B13 not found
B14 not found
B15 not found
B16 not found
B17 not found
B18 not found
B19 not found
